From paper PMC10812921, “Transcriptional Coactivator BOB1 (OBF1, OCA-B) Modulates the Specificity of DNA Recognition by the POU-Domain Factors OCT1 and OCT2 in a Monomeric Configuration”

What was measured:
POU1 (OCT1 POU domain) = POU1 (OCT1 POU domain) (human, UniProt P14859 260-458); assay: EMSA-SELEX-seq; no BOB1; 20 mM Tris-HCl pH 7.6, 140 mM NaCl, 10% glycerol, 0.5 mM EDTA, 0.05% Triton X-100, 0.1 mg/mL BSA, 0.1 mg/mL poly(dI-dC), 5 mM DTT, room temperature, 20 min; high values mean tight binding; conditions: protein: recombinant; dsDNA, one strand shown
How it was run: (§1)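 Binding preference means the percentage of sequenced 8-mers matching a motif pattern. Tagged POU-domain proteins (30 ng), expressed in E. coli BL21, purified under denaturing conditions and renatured, were mixed with 300 ng of a PCR-amplified double-stranded random 35-nt library, with or without 28 ng coactivator protein, for 20 min at RT in 20 μL Tris–HCl pH 7.6 binding buffer. Selection was repeated over four rounds of excising complex bands from native 6% PAGE, eluting and PCR amplification, followed by Illumina sequencing.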

POU2 (OCT2 POU domain) = target: T1, POU2 (OCT2 POU domain) (human, UniProt P09086 175-386); assay: as above; conditions: protein: recombinant; dsDNA, one strand shown
T1 sequence: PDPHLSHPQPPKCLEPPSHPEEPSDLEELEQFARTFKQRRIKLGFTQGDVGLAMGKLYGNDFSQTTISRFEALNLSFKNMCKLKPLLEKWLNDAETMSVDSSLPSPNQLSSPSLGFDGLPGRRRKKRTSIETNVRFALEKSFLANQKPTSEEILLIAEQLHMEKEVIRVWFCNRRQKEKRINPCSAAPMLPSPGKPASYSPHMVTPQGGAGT
How it was run: as §1

[1] = target: POU1 (OCT1 POU domain);BOB1 (OBF1, OCA-B) (human;human, UniProt P14859;Q16633 260-458;1-256, |); assay: EMSA-SELEX-seq; with BOB1 (ternary complex band); 20 mM Tris-HCl pH 7.6, 140 mM NaCl, 10% glycerol, 0.5 mM EDTA, 0.05% Triton X-100, 0.1 mg/mL BSA, 0.1 mg/mL poly(dI-dC), 5 mM DTT, room temperature, 20 min; high values mean tight binding; conditions: protein: recombinant;recombinant; copies: 1;1; dsDNA, one strand shown
How it was run: as §1

[2] = target: T2, POU2 (OCT2 POU domain);BOB1 (OBF1, OCA-B) (human;human, UniProt P09086;Q16633 175-386;1-256, |); assay: as above; conditions: protein: recombinant;recombinant; copies: 1;1; dsDNA, one strand shown
T2 sequence 1: T1 sequence
T2 sequence 2: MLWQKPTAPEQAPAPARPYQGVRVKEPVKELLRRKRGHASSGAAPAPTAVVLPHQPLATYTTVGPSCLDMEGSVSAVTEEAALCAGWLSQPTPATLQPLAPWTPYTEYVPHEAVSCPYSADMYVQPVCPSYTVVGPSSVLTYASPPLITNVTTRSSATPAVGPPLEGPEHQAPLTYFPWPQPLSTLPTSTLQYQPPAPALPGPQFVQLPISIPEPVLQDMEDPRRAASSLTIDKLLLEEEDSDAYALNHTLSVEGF
How it was run: as §1

Chain of POU1 (OCT1 POU domain) (P14859 260-458): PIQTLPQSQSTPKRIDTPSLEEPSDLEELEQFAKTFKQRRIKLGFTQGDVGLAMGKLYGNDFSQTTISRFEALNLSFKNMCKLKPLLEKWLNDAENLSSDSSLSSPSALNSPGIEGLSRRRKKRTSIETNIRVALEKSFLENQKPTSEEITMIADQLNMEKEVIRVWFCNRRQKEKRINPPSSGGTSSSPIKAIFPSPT

| Sequence | binding signal (POU1 (OCT1 POU domain)) | binding signal (POU2 (OCT2 POU domain)) | binding signal [1] | binding signal [2] |
| --- | --- | --- | --- | --- |
| ATACAAAA | 0.144 % of ANNNNAAN 8-mers | 0.0857 % of ANNNNAAN 8-mers | 0.195 % of ANNNNAAN 8-mers | 0.105 % of ANNNNAAN 8-mers |
| ACGCCAAT | 0.0137 % of ANNNNAAN 8-mers | 0.0184 % of ANNNNAAN 8-mers | 0.0195 % of ANNNNAAN 8-mers | 0.0256 % of ANNNNAAN 8-mers |
| AGCAAAAG | 0.0442 % of ANNNNAAN 8-mers | 0.0322 % of ANNNNAAN 8-mers | 0.062 % of ANNNNAAN 8-mers | 0.0429 % of ANNNNAAN 8-mers |
| AACTGAAT | 0.0885 % of ANNNNAAN 8-mers | 0.108 % of ANNNNAAN 8-mers | 0.0562 % of ANNNNAAN 8-mers | 0.0735 % of ANNNNAAN 8-mers |
| AAGGCAAA | 0.222 % of ANNNNAAN 8-mers | 0.117 % of ANNNNAAN 8-mers | 0.443 % of ANNNNAAN 8-mers | 0.278 % of ANNNNAAN 8-mers |
| AGTTTAAG | 0.05 % of ANNNNAAN 8-mers | 0.0656 % of ANNNNAAN 8-mers | 0.0519 % of ANNNNAAN 8-mers | 0.0504 % of ANNNNAAN 8-mers |
| AAGGTAAC | 0.0313 % of ANNNNAAN 8-mers | 0.0293 % of ANNNNAAN 8-mers | 0.0234 % of ANNNNAAN 8-mers | 0.0322 % of ANNNNAAN 8-mers |
| AATCAAAA | 0.122 % of ANNNNAAN 8-mers | 0.099 % of ANNNNAAN 8-mers | 0.142 % of ANNNNAAN 8-mers | 0.0792 % of ANNNNAAN 8-mers |
| ACGCAAAG | 0.098 % of ANNNNAAN 8-mers | 0.061 % of ANNNNAAN 8-mers | 0.163 % of ANNNNAAN 8-mers | 0.0809 % of ANNNNAAN 8-mers |
| ACTTGAAA | 0.0317 % of ANNNNAAN 8-mers | 0.042 % of ANNNNAAN 8-mers | 0.0433 % of ANNNNAAN 8-mers | 0.0371 % of ANNNNAAN 8-mers |
| AGCCTAAT | 0.0503 % of ANNNNAAN 8-mers | 0.0811 % of ANNNNAAN 8-mers | 0.0324 % of ANNNNAAN 8-mers | 0.038 % of ANNNNAAN 8-mers |
| AGGGAAAG | 0.194 % of ANNNNAAN 8-mers | 0.136 % of ANNNNAAN 8-mers | 0.222 % of ANNNNAAN 8-mers | 0.142 % of ANNNNAAN 8-mers |
| ACAGCAAG | 0.0156 % of ANNNNAAN 8-mers | 0.0155 % of ANNNNAAN 8-mers | 0.0164 % of ANNNNAAN 8-mers | 0.014 % of ANNNNAAN 8-mers |
| AGCGTAAG | 0.0214 % of ANNNNAAN 8-mers | 0.0293 % of ANNNNAAN 8-mers | 0.0215 % of ANNNNAAN 8-mers | 0.0338 % of ANNNNAAN 8-mers |
| AAAATAAA | 0.153 % of ANNNNAAN 8-mers | 0.16 % of ANNNNAAN 8-mers | 0.148 % of ANNNNAAN 8-mers | 0.105 % of ANNNNAAN 8-mers |
| AAATAAAT | 0.261 % of ANNNNAAN 8-mers | 0.275 % of ANNNNAAN 8-mers | 0.232 % of ANNNNAAN 8-mers | 0.22 % of ANNNNAAN 8-mers |
| AAGCTAAC | 0.0137 % of ANNNNAAN 8-mers | 0.0178 % of ANNNNAAN 8-mers | 0.0191 % of ANNNNAAN 8-mers | 0.0215 % of ANNNNAAN 8-mers |
| ACCATAAC | 0.032 % of ANNNNAAN 8-mers | 0.0213 % of ANNNNAAN 8-mers | 0.014 % of ANNNNAAN 8-mers | 0.0198 % of ANNNNAAN 8-mers |
| AGGTGAAA | 0.0587 % of ANNNNAAN 8-mers | 0.0466 % of ANNNNAAN 8-mers | 0.0601 % of ANNNNAAN 8-mers | 0.0471 % of ANNNNAAN 8-mers |
| AGGCTAAC | 0.013 % of ANNNNAAN 8-mers | 0.023 % of ANNNNAAN 8-mers | 0.0191 % of ANNNNAAN 8-mers | 0.0223 % of ANNNNAAN 8-mers |
| ATACCAAA | 0.0397 % of ANNNNAAN 8-mers | 0.0541 % of ANNNNAAN 8-mers | 0.041 % of ANNNNAAN 8-mers | 0.038 % of ANNNNAAN 8-mers |
| ACGTAAAT | 0.217 % of ANNNNAAN 8-mers | 0.172 % of ANNNNAAN 8-mers | 0.232 % of ANNNNAAN 8-mers | 0.147 % of ANNNNAAN 8-mers |
| ATATTAAC | 0.151 % of ANNNNAAN 8-mers | 0.189 % of ANNNNAAN 8-mers | 0.0667 % of ANNNNAAN 8-mers | 0.0751 % of ANNNNAAN 8-mers |
| AAACCAAC | 0.0206 % of ANNNNAAN 8-mers | 0.0104 % of ANNNNAAN 8-mers | 0.0199 % of ANNNNAAN 8-mers | 0.0215 % of ANNNNAAN 8-mers |
| AAGCGAAA | 0.0358 % of ANNNNAAN 8-mers | 0.0391 % of ANNNNAAN 8-mers | 0.0429 % of ANNNNAAN 8-mers | 0.0289 % of ANNNNAAN 8-mers |
| AACTCAAT | 0.0378 % of ANNNNAAN 8-mers | 0.0437 % of ANNNNAAN 8-mers | 0.0289 % of ANNNNAAN 8-mers | 0.0314 % of ANNNNAAN 8-mers |
| ATGCGAAA | 0.0835 % of ANNNNAAN 8-mers | 0.0926 % of ANNNNAAN 8-mers | 0.0648 % of ANNNNAAN 8-mers | 0.0743 % of ANNNNAAN 8-mers |
| AGTCTAAG | 0.0236 % of ANNNNAAN 8-mers | 0.0322 % of ANNNNAAN 8-mers | 0.0343 % of ANNNNAAN 8-mers | 0.0297 % of ANNNNAAN 8-mers |
| AATAAAAA | 0.137 % of ANNNNAAN 8-mers | 0.132 % of ANNNNAAN 8-mers | 0.125 % of ANNNNAAN 8-mers | 0.0958 % of ANNNNAAN 8-mers |
| AAAATAAG | 0.13 % of ANNNNAAN 8-mers | 0.125 % of ANNNNAAN 8-mers | 0.148 % of ANNNNAAN 8-mers | 0.114 % of ANNNNAAN 8-mers |
